Data on 40 molecules can be found in PubChem BioAssay (NCATS).

The structures appear in SMILES notation. Inconclusive results are not listed. A call without a number means that no potency is given here. Calls of active or inactive are those of the source. Calls follow the shape of the dose curve; as a rule, active = well fitted inhibition curve with a large enough effect; inconclusive = small, poorly fitted or top-dose-only effect; inactive = flat fitted curve, though single readings scatter.

Chain of Calcium and integrin-binding protein 1 (Homo sapiens) (Q99828 whole entry, looked up): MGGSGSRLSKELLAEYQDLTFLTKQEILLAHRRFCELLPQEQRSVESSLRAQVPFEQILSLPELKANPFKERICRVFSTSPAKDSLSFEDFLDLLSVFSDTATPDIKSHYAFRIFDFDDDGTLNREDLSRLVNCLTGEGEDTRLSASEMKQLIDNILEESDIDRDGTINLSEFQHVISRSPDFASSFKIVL

The experiment concerns the target Calcium and integrin-binding protein 1 (Homo sapiens) (UniProt Q99828). Description: Primary qHTS for Identification of Calcium Integrin Binding Protein 1 (CIB1) Competitor (AID 1508620).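 Also: GST tagged CIB1 binding a fluorescein labelled alphaIIb integrin peptide tracer; top concentration of the series differs between compounds.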 As to conditions: CIB1-GST / FITC-alphaIIb peptide fluorescence polarization; series mostly up to 114 µM. An outline of the steps: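 Fluorescence polarization competition: CIB1-GST (1 uM final) preincubated with compound 15 min at room temperature, then FITC-labeled alphaIIb peptide (100 nM final) added for another 15 min. Polarization read at Ex 480/Em 540.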
Background: qHTS replaces the single test concentration by a dilution series.
`COc1cccc(-c2ccc3ncnc(NCc4ccc5c(c4)OCO5)c3c2)c1`: the Potency entry is “inactive”.

For `Cc1cc(NS(=O)(=O)c2ccc(NC(=O)Cc3ccc(Cl)cc3Cl)cc2)no1`, the Potency result was “inactive”.

Consider `N#CN1CCC(NS(=O)(=O)c2ccc(F)cc2)C1` (stereo not given), for which the Potency result is “inactive”.

Turning to `Cc1ccnc(NC(=S)N2CCN(c3cccc([N+](=O)[O-])c3)CC2)c1`, the Potency entry was “inactive”.

For the molecule `Cc1nc(NCc2ccc(-c3cccnc3)cc2)c2ccccc2n1`, the Potency entry was “inactive”.

For the molecule `COc1ccc(Nc2nn3c(=O)c4ccccc4nc3s2)cc1`, the Potency result was “inactive”.

`Cc1ccc(CSc2nnc(-c3cccc4ccccc34)o2)cc1`: the Potency result was “inactive”.

For `COc1ccc(CNc2ccc(S(=O)(=O)Nc3nccs3)cc2)cc1O`, the Potency result is “inactive”.

For `Cc1ccnc(NC(=S)N2CCN(c3ccc(Cl)c(Cl)c3)CC2)c1`, the Potency entry is “inactive”.

As for `N#Cc1ccc(CSc2nc3ncc(Br)cc3[nH]2)cc1`, the Potency result is “inactive”.

Take `Cc1cccc(CNc2ncnc3ccc(-c4ccc5c(c4)OCCO5)cc23)c1`: the Potency result is “inactive”.

On to `N#Cc1ccc(NS(=O)(=O)c2ccc3c(c2)CCC(=O)N3)cc1`, for which the Potency result was “inactive”.

Regarding `CC(=O)Nc1sc2c(c1-c1nc3ccccc3s1)CNCC2`, the Potency result is “inactive”.

Turning to `O=Cc1ccc(N2CCN(S(=O)(=O)c3ccc4c(c3)CC(=O)N4)CC2)cc1`, the Potency result was “inactive”.

Consider `COc1cc(O)c(C(CC(=O)N2CCCC(CN3CCCCC3)C2)c2ccc3c(c2)OCO3)c(OC)c1` (stereo not given), for which the Potency result is “inactive”.

Consider `O=C1c2ccccc2C(=O)N1c1noc2ccccc12`, for which the Potency result was “inactive”.

As to `COc1ccnc(NC(=S)N2CCN(c3ncc(C(F)(F)F)cc3Cl)CC2)c1`, the Potency result is “inactive”.

Consider `COc1ccc([S+](=O)([O-])Nc2ccc(-c3nc4ccccc4[nH]3)cc2)cc1OC`, for which the Potency entry was “inactive”.

As for `O=C1Cc2cc(C(=O)c3ccco3)ccc2N1`, the Potency entry is “inactive”.

As to `N[C@@H](CCC(=O)O)C(=O)Nc1ccc(Cl)cc1C(=O)c1ccc[nH]1`, the Potency result was “inactive”.

Regarding `Cc1cc(C)nc(NC(=S)N2CCN(c3ccc4c(c3)OCO4)CC2)c1`, the Potency entry is “inactive”.

On to `Cc1ccnc(NC(=S)N2CCN(c3ncc(C(F)(F)F)cc3Cl)CC2)c1`, for which the Potency entry was “inactive”.

In the case of `Cc1cc(C)n2ncc(C(=O)Nc3cccc(C#N)c3)c2n1`, the Potency result is “inactive”.

Turning to `Fc1ccc(-c2ccc(CNc3nc(-c4ccccc4C(F)(F)F)nc4ccccc34)cc2)cc1`, the Potency entry was “inactive”.

For the molecule `Cc1cc(NS(=O)(=O)c2ccc(NC(=O)Cc3ccc(Cl)cc3)cc2)no1`, the Potency entry was “inactive”.

For the molecule `Cc1csc(CNc2ncnc3cc(-c4ccc5c(c4)OCO5)ccc23)n1`, the Potency result was “inactive”.

As for `O=C(Nc1ccc(Cl)cc1)Nc1nnc(-c2ccncc2)s1`, the Potency result was “inactive”.

For the molecule `CN(C)c1ccc(C(=O)NCC(=O)OC(C(=O)Nc2cc(C(F)(F)F)ccc2Cl)c2ccccc2)cc1` (stereo not given), the Potency result was “inactive”.

In the case of `C=CCSc1nnc(-c2cccc3ccccc23)o1`, the Potency result was “inactive”.

Turning to `O=S1(=O)N=C(Sc2cccc3cccnc23)c2ccccc21`, the Potency result is “inactive”.

For `CC(=O)Nn1c(C)nc2sc3c(c2c1=O)CCNC3`, the Potency result is “inactive”.

As to `CC(=O)c1cc2c(s1)c1cnn(Cc3ccccc3F)c(=O)c1n2C`, the Potency entry is “inactive”.

As to `Cc1cccc(-c2ccc3ncnc(NCc4cc(C)cs4)c3c2)c1`, the Potency entry was “inactive”.

Take `Fc1cnc(-c2ccccc2C(F)F)nc1NCc1ccc(-c2ccn[nH]2)cc1`: the Potency entry was “inactive”.

As for `O=C1CCCC2=C1C(c1ccc(F)cc1)N=C(Nc1nc3ccccc3o1)N2` (stereo not given), the Potency result is “inactive”.

Consider `CN(C)c1ccc(C(=O)OCC#CCSc2nnc(-c3cccc4ccccc34)o2)cc1`, for which the Potency result was “inactive”.

Take `CC(=O)Nc1sc2cnccc2c1-c1nc2ccccc2s1`: the Potency result is “inactive”.

Turning to `CC(=O)Nc1sc2c(c1-c1nc(-c3ccccc3)cs1)CCN(C(C)C)C2`, the Potency entry is “inactive”.

Consider `CC(=O)c1ccc(-c2ccc3ncnc(NCc4ccc(C)o4)c3c2)o1`, for which the Potency entry was “inactive”.

`O=[S+]([O-])(c1c(F)cccc1F)N1CCN([S+](=O)([O-])c2c(F)c(F)c(F)c(F)c2F)CC1`: the Potency result was “inactive”.
